# Source: the supplement of paper PMC7366291
# Structures can show the parent of a compound that is named as a salt. ± gives the standard deviation or the standard deviation of the averaged measurements.
# Key:
# Settings in all cases: 25 µM; exposure: 24-48 hpf
# [1] = test system: Danio rerio Tg(wt1b:EGFP) embryo, pronephros; assay: glomerular separation, fold change vs DMSO control; higher = glomeruli further apart (abnormal)
# Outline: (§1)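 Using a Fiji macro, distances and angles were calculated from 16 reference points set by hand on maximum projections of pronephroi imaged dorsally (470 nm, 10 z-slices) in agarose-filled 96-well plates. The dechorionated Tg(wt1b:EGFP) zebrafish embryos had received 25 μM compound in 0.5% DMSO in HEPES-buffered E3 with 0.003% PTU from 24 to 48 hpf at 28.5°C. Values more than 2 SD from a feature's mean were excluded. Each feature appears as a fold change over the mean of DMSO-treated embryos from the same day.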
# [2] = test system: Danio rerio Tg(wt1b:EGFP) embryo, pronephros; assay: glomerular width (mean of left and right), fold change vs DMSO control; higher = wider glomerulus
# Outline: as §1
# [3] = test system: Danio rerio Tg(wt1b:EGFP) embryo, pronephros; assay: fraction of imaged embryos annotated as normal kidney; higher = less nephrotoxic; extreme values may be limits of the assay
# Outline: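 Tricaine-anaesthetised Tg(wt1b:EGFP) zebrafish larvae were oriented dorsally in agarose-filled 96-well plates, and their pronephroi were recorded by widefield fluorescence at 470 nm in 10 z-slices. Before this, the dechorionated embryos had been exposed in 12-well plates to 25 μM compound in 0.5% DMSO and 5 mM HEPES-buffered E3 with 0.003% PTU, from 24 to 48 hpf at 28.5°C. Maximum projections were annotated manually for each embryo, and the read-out is the fraction per treatment classed as normal kidney.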
# [4] = test system: Danio rerio Tg(wt1b:EGFP) embryo, pronephros; assay: pronephric angle neck segment to proximal convoluted tubule (mean of left and right), fold change vs DMSO control; higher = larger pronephric angle
# Outline: as §1
SMILES,glomerular separation [1],glomerular width [2],fraction of imaged embryos annotated as normal kidney [3],pronephric angle neck segment [4]
CCCCN(CCCC)CCCOC(=O)c1ccc(N)cc1 [Butacaine],0.928 ± 0.47,0.939 ± 0.05,0.917,0.9912 ± 0.0092
CCN(CC)CCNC(=O)c1ccc(N)cc1 [Procainamide hydrochloride],0.95 ± 0.48,1.11 ± 0.027,0.455,1.1 ± 0.22
CC(C)(C)NCC(O)COc1cccc2c1CC(O)C(O)C2 (stereo unspecified) [Nadolol],0.664 ± 0.2,1.03 ± 0.12,0.833,0.908 ± 0.02
O=C(O)c1cn(-c2ccc(F)cc2)c2cc(N3CCNCC3)c(F)cc2c1=O [Sarafloxacin],1.17 ± 0.4,1.08 ± 0.039,0.455,1.02 ± 0.013
CCOc1ccc2c(c1)C(C)=CC(C)(C)N2 [Ethoxyquin],0.864 ± 0.31,1.04 ± 0.039,0.75,0.975 ± 0.044
CO[C@@]1(NC(=O)C2SC(=C(C(N)=O)C(=O)O)S2)C(=O)N2C(C(=O)O)=C(CSc3nnnn3C)CS[C@@H]21 (stereo partly specified) [Cefotetan],1.24 ± 0.33,0.972 ± 0.012,0.909,0.985 ± 0.06
COc1ccc(C(=O)c2ccccc2)c(O)c1 [Oxybenzone],0.878 ± 0.34,1.09 ± 0.026,0.833,1.03 ± 0.02
C[C@]12CC[C@@H]3c4ccc(O)cc4CC[C@H]3[C@@H]1CCC2=O [Estrone],0.922 ± 0.35,0.983 ± 0.0046,1,1.05 ± 0.019
Cc1c(Nc2ncccc2C(=O)O)cccc1C(F)(F)F [Flunixin meglumine],6.16 ± 1.6,0.491 ± 0.031,0,1.9787 ± 0.0013
CNCCCC1c2ccccc2C=Cc2ccccc21 [Protriptyline hydrochloride],0.765 ± 0.31,1.07 ± 0.027,0.75,0.973 ± 0.027
"CN(Cc1cnc2nc(N)nc(N)c2n1)c1ccc(C(=O)N[C@@H](CCC(=O)O)C(=O)O)cc1 (racemic) [Amethopterin (R,S)]",1.29 ± 0.49,0.996 ± 0.022,0.75,1.03 ± 0.036
CO[C@H]1/C=C/O[C@@]2(C)Oc3c(C)c(O)c4c(O)c(c(/C=N/N5CCN(C)CC5)c(O)c4c3C2=O)NC(=O)/C(C)=C\C=C\[C@H](C)[C@H](O)[C@@H](C)[C@@H](O)[C@@H](C)[C@H](OC(C)=O)[C@@H]1C [Rifampicin],1.08 ± 0.28,1.02 ± 0.018,0.833,0.991 ± 0.022
O=C(O)Cc1ccc(-c2ccccc2)cc1 [Felbinac],4.74 ± 1.6,0.627 ± 0.0096,0,1.73 ± 0.04
CC(C(=O)O)c1ccc2c(c1)Cc1cccnc1O2 (stereo unspecified) [Pranoprofen],0.724 ± 0.18,0.956 ± 0.035,0.583,1.049 ± 0.01
CNC(C)CCC=C(C)C (stereo unspecified) [Isometheptene mucate],0.941 ± 0.26,0.958 ± 0.039,0.917,0.977 ± 0.024
CCN(CCO)CCCC(C)Nc1ccnc2cc(Cl)ccc12 (stereo unspecified) [Hydroxychloroquine sulfate],1.03 ± 0.49,1.038 ± 0.0043,0.833,0.935 ± 0.055
CCN1CCCC1CNC(=O)c1cc(S(=O)(=O)CC)c(N)cc1OC (stereo unspecified) [Amisulpride],0.971 ± 0.31,1.04 ± 0.042,0.9,0.9586 ± 0.0016
COc1ccc2[nH]cc(CCNC(C)=O)c2c1 [Melatonin],0.974 ± 0.26,0.989 ± 0.026,0.917,1.02 ± 0.056
C=C(NC(=O)C(=C)NC(=O)c1csc(C2=N[C@@H]3c4csc(n4)[C@H]4NC(=O)c5csc(n5)[C@H]([C@](C)(O)[C@@H](C)O)NC(=O)[C@H]5CSC(=N5)/C(=C/C)NC(=O)[C@H]([C@@H](C)O)NC(=O)c5csc(n5)[C@]3(CC2)NC(=O)[C@H](C)NC(=O)C(=C)NC(=O)[C@H](C)NC(=O)[C@H]([C@@H](C)CC)N[C@@H]2C=Cc3c([C@H](C)O)cc(nc3[C@H]2O)C(=O)O[C@@H]4C)n1)C(N)=O [Thiostrepton],1.02 ± 0.32,1.02 ± 0.056,0.917,1.01 ± 0.12
Cc1cccc(N(C)C(=S)Oc2ccc3ccccc3c2)c1 [Tolnaftate],2.28 ± 1.3,0.952 ± 0.03,0.75,1.05 ± 0.065
Nc1nc2c(ncn2COCCO)c(=O)[nH]1 [Acyclovir],1.05 ± 0.49,1.06 ± 0.041,0.583,0.888 ± 0.022
N#Cc1ccc(C(c2ccc(C#N)cc2)n2cncn2)cc1 [Letrozole],1.1 ± 0.4,1.023 ± 0.0059,0.917,0.938 ± 0.014
O=C1c2c(O)ccc(O)c2C(=O)c2c(NCCNCCO)ccc(NCCNCCO)c21 [Mitoxantrone dihydrochloride],1.13 ± 0.46,1.03 ± 0.063,0.667,1.07 ± 0.1
CNC(=C[N+](=O)[O-])NCCSCc1csc(CN(C)C)n1 [Nizatidine],0.966 ± 0.41,0.9023 ± 0.0037,0.917,1.01 ± 0.043
Cc1cc2c(s1)Nc1ccccc1N=C2N1CCN(C)CC1 [Olanzapine],0.786 ± 0.41,0.925 ± 0.034,0.917,1.01 ± 0.041
Cc1ccc(C)c(OCCCC(C)(C)C(=O)O)c1 [Gemfibrozil],5.88 ± 2.2,0.602 ± 0.06,0,1.73 ± 0.11
CCOC(=O)[C@H](CCc1ccccc1)N[C@@H](C)C(=O)N1CCC[C@H]1C(=O)O [Enalapril maleate],0.704 ± 0.19,1.01 ± 0.03,0.667,0.9423 ± 0.0071
CS(=O)(=O)c1ccc(C2=C(c3ccccc3)C(=O)OC2)cc1 [Rofecoxib],0.981 ± 0.22,0.974 ± 0.11,1,0.969 ± 0.024
CC(C(=O)O)c1ccc(C(=O)c2ccccc2)s1 (stereo unspecified) [Tiaprofenic acid],1.58 ± 0.4,1.07 ± 0.067,0.667,1.03 ± 0.015
